Assay results: the supplement of paper PMC9135407
Counter-ions that a name gives are not always drawn. A number with no mark means an inactive call.

Test system: primary human hepatic stellate cells (donor 1)
Experiment: COL1A1 mRNA fold change vs DMSO (normalised to PSMB2); higher = more COL1A1 expression, active = hit call of the paper
Conditions: 48 h
Description: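 Secondary qRT-PCR screen in primary human HSCs (donor 1), 384-well plates, with compounds dispensed in quadruplicate and incubated for 48 h. Cells-to-CT lysates were used for multiplexed TaqMan qPCR of ACTA2 or COL1A1 with PSMB2 as reference. Fold changes versus DMSO come from a linear model (Ct_gene ~ Ct_PSMB2 + plate + chemical). A hit is defined as COL1A1 and ACTA2 FC <0.5 (FDR <0.05) with PSMB2 between 0.2 and 2.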

Compound	COL1A1 mRNA fold change
Nc1ccc(C(=O)Nc2cccc(-c3nc(N4CCOCC4)c4oc5ncccc5c4n3)c2)cn1 (6.66667 µM)	1.15
C[C@@H](CN1CCC(n2c(=O)[nH]c3cc(Cl)ccc32)CC1)NC(=O)c1ccc2ccccc2c1 (33.3333 µM)	0.19
Cc1nc(Nc2ncc(C(=O)Nc3c(C)cccc3Cl)s2)cc(N2CCN(CCO)CC2)n1 (33.3333 µM)	0.446 (active)
O=C1NCN(c2ccccc2)C12CCN(CCCC(c1ccc(F)cc1)c1ccc(F)cc1)CC2 [Fluspirilene] (14.0333 µM)	0.695
CC(/C=C/C(=O)NO)=C\[C@@H](C)C(=O)c1ccc(N(C)C)cc1 [Trichostatin A] (3.33333 µM)	0.405 (active)
C#C[C@]1(O)CC[C@H]2[C@@H]3CCC4=Cc5oncc5C[C@]4(C)[C@H]3CC[C@@]21C [Danazol] (33.3333 µM)	0.0336 (active)
CN1CCCN(C(c2ccccc2)c2ccc(Cl)cc2)CC1 (stereo not given) [Homochlorcyclizine dihydrochloride] (33.3333 µM)	0.0131 (active)
O=C1NC(=O)/C(=C/c2ccc(-c3ccc(F)cc3O)o2)S1 (33.3333 µM)	0.115
COC(=O)C[C@](O)(CCCC(C)(C)O)C(=O)O[C@@H]1C(OC)=C[C@]23CCCN2CCc2cc4c(cc2[C@H]13)OCO4 [Homoharringtonine] (33.3333 µM)	0.0354 (active)
COc1cc2nc(N3CCCN(C)CC3)nc(NC3CCN(Cc4ccccc4)CC3)c2cc1OC (3.33333 µM)	0.0424 (active)
Cc1ccc(NC(=O)c2ccc(CN3CCN(C)CC3)cc2)cc1Nc1nc(-c2cccnc2)cs1 [Masitinib (AB1010, Masivet)] (6.66667 µM)	1.31
NS(=O)(=O)C#Cc1ccccc1 [Pifithrin->m] (33.3333 µM)	0.18
NC(N)=NC(=O)c1nc(Cl)c(N2CCCCCC2)nc1N [5-(N,N-hexamethylene)amiloride] (33.3333 µM)	0.0273 (active)
CC(C)(C)c1cc(NC(=O)Nc2ccc(-c3cn4c(n3)sc3cc(OCCN5CCOCC5)ccc34)cc2)no1 [Quizartinib  (AC220)] (11.1 µM)	1.01
Clc1ccccc1CNCC1CCC(CNCc2ccccc2Cl)CC1 (stereo not given) (33.3333 µM)	0.055
CN(C)Cc1c(C(=O)NCCOc2ccc(C(=O)NO)cc2)oc2ccccc12 (33.3333 µM)	0.0321 (active)
[O-][S+](c1ccccc1)c1ccc2nnnn2n1 (stereo not given) (33.3333 µM)	0.0868
CCCCc1oc2ccccc2c1C(=O)c1cc(I)c(OCCN(CC)CC)c(I)c1 (33.3333 µM)	0.057 (active)
CNC(=O)[C@@H](Cc1ccccc1)N(C)C(=O)[C@@H](Cc1ccc2ccccc2c1)N(C)C(=O)/C=C/CC(C)(C)N [Tabimorelin] (33.3333 µM)	0.935
CCN1CCC(n2cc(CNc3cc(Cl)c4ncc(C#N)c(Nc5ccc(F)c(Cl)c5)c4c3)nn2)CC1 (33.3333 µM)	0.124

Compound	COL1A1 mRNA fold change
Cc1cc(C(=O)Nc2cc(Nc3ccc4c(/C=C/c5ccccn5)n[nH]c4c3)ccc2F)n(C)n1 (33.3333 µM)	0.363 (active)
CC(C)c1cc(-c2n[nH]c(=O)n2-c2ccc3c(ccn3C)c2)c(O)cc1O [Ganetespib (STA-9090)] (33.3333 µM)	1.04
CNCCCC1c2ccccc2C=Cc2ccccc21 [Protryptyline hydrochloride] (22.2333 µM)	0.548
CC1(C)CC(=O)c2c(C(F)(F)F)nn(-c3ccc(C(N)=O)c(N[C@H]4CC[C@H](OC(=O)CN)CC4)c3)c2C1 (33.3333 µM)	0.807
CSc1ccc2c(c1)C(N1CCN(C)CC1)Cc1ccccc1S2 (stereo not given) [Methiothepin maleate] (33.3333 µM)	0.00214
CCN(CC)CCNC(=O)c1c(C)[nH]c(/C=C2\C(=O)Nc3ccc(F)cc32)c1C (6.66667 µM)	0.664
CCCCCCCCCCCCC/C=C/[C@@H](O)[C@H](CO)N(C)C [N,N-Dimethylsphingosine] (3.33333 µM)	0.928
CN1CCC(=C2c3ccccc3C=Cc3ccccc32)CC1 [Cyproheptadine] (33.3333 µM)	0.078 (active)
CCc1cc2c(cc1CC)CC(NC[C@H](O)c1ccc(O)c3[nH]c(=O)ccc13)C2 [Indacaterol Maleate] (33.3333 µM)	0.0797 (active)
Cc1ccc(-c2ccc3c(ccc4sc5c(c43)NC[C@@H](C)NC5=O)n2)cn1 (33.3333 µM)	1.21
Cn1cc(CNCC2CCN(c3ncc(C(=O)NO)cn3)CC2)c2ccccc21 [Quisinostat] (33.3333 µM)	0.00578
C[C@H]1O[C@@H](O[C@H]2[C@@H](O)C[C@H](O[C@H]3[C@@H](O)C[C@H](O[C@H]4CC[C@@]5(C)[C@H](CC[C@@H]6[C@@H]5C[C@@H](O)[C@]5(C)[C@@H](C7=CC(=O)OC7)CC[C@]65O)C4)O[C@@H]3C)O[C@@H]2C)C[C@H](O)[C@@H]1O [Digoxin] (33.3333 µM)	0.0679 (active)
c1cc(OCCN2CCCCC2)cc(-c2n[nH]c3ccc(-c4nnc[nH]4)cc23)c1 (33.3333 µM)	0.105 (active)
CN(C)C/C=C(/c1ccc(Br)cc1)c1cccnc1 [Zimelidine dihydrochloride] (11.1 µM)	2.1
CCNC(=O)c1noc(-c2cc(C(C)C)c(O)cc2O)c1-c1ccc(CN2CCOCC2)cc1 (11.1 µM)	1.09
NC[C@@H]1O[C@H](C23CC4CC(CC(C4)C2)C3)Cc2c1ccc(O)c2O (33.3333 µM)	0.136
CCCCCCCCc1ccc(CCC(N)(CO)CO)cc1 [Fingolimod (FTY720) HCl] (11.1 µM)	0.392
OCCN1CCN(CCCN2c3ccccc3Sc3ccc(C(F)(F)F)cc32)CC1 (33.3333 µM)	0.0645
CNc1nccc(-c2cccnc2Oc2cc(C(=O)Nc3cccc(C(F)(F)F)c3)ccc2C)n1 (33.3333 µM)	0.618
CN(C)CCC(c1ccc(Br)cc1)c1ccccn1 (stereo not given) [Brompheniramine maleate] (33.3333 µM)	0.705
